# Compound activity from PubChem.
# This is a sample that favours compounds with a hit; in the whole collection about 0.9% have one here.
# ugtP null kill: kills S. aureus RN4220 lacking UgtP. growth inhibition, % (concentration not given with the values). S. aureus RN4220 ugtP deletion, OD600 growth, 16 h. AID 1259309. 330,000 tested, 0.54% active; in the data active means growth inhibition above about 68%;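 further: plate controls were untreated wells for no effect and antibiotic for full effect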
# RN4220 kill: kills Staphylococcus aureus RN4220; S. aureus RN4220 growth, OD600, 16 h; inhibition, % (no concentration beside the values); 330,000 tested, 0.33% active; AID 1259311; in the data active means inhibition above about 85%;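 further: plate controls were untreated cells for no effect and reference antibiotic for full effect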
# PfHsp40 rescue: compounds rescuing yeast from Plasmodium falciparum HSP40 toxicity; S. cerevisiae expressing PfHsp40, growth rescue, ATP luminescence; 340,000 tested, 0.68% active; AID 504582; growth rescue, % at 12.5 µM; in the data active means growth rescue above about 28%, passing the limit was not always enough;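 further: yeast W303a lacking pdr1 and pdr3 grown in galactose medium; growth measured after three days at 30 °C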
# Mtb BioA inh: inhibitors of Mycobacterium tuberculosis BioA enzyme | 360,000 tested, 0.096% active | purified M. tuberculosis BioA enzyme, plate reader | AID 602481 | inhibition, % at 9.99 µM; in the data active means inhibition above about 40%
# Mtb betalactam: beta-lactam sensitization of Mtb H37Rv. M. tuberculosis H37Rv growth with meropenem, percent inhibition. inhibition, % at 25 µM. 330,000 tested, 0.27% active. AID 434955; call rule not given here;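 further: growth measured after seven days incubation then overnight dye step; 0% = bacteria only wells and 100% = bacteria with antibiotic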
# Starred values were filed as active, the others as inactive; . = no result shown.
SMILES,ugtP null kill,RN4220 kill,PfHsp40 rescue,Mtb BioA inh,Mtb betalactam
O=C(NCC1CCCO1)c1cccc2c1C(=O)c1ccc(-c3ccc(F)cc3OCc3ccccc3)cc1S2(=O)=O (stereo not given),-7.6,0.6,.,.,.
CCC(NC(=S)NCc1ccc(F)cc1)c1ccc(C(C)C)cc1 (stereo not given),-20.7,-5.0,472.4*,-0.5,2.1
Cc1cc(C)cc(C(=O)NC(=S)Nc2ccc3c(c2)OCCO3)c1,92.7*,5.8,-0.2,.,3.1
O=C(Nc1ccc(Cl)cc1C(=O)Nc1ccc(Br)cn1)c1ccco1,-18.4,3.5,269.7*,-1.1,-3.0
CCC(C)Sc1cccc(-c2nc3ccc(C)cn3c2NCc2ccccc2)c1 (stereo not given),.,.,7.1,-1.1,25.1
OC(Cn1cncn1)(c1ccc(F)cc1)c1ccc(Cl)cc1 (stereo not given),-4.1,-0.1,108.3*,0.9,2.7
Cc1c(NC(=O)c2ccc(S(=O)(=O)N(C)C)cc2)cccc1-n1cnnn1,5.9,5.0,0.7,-0.6,0.5
ClC(Cl)(c1nnnn1-c1ccccc1)c1nnnn1-c1ccccc1,99.9*,100.1*,12.7,.,87.3
COC(=O)c1ccc2c(c1O)C(=O)c1ccccc1C2=O,97.1*,96.9*,342.3*,.,100.1
CCCCCCCCCC(=O)NNC(=O)c1c(O)c2ccccc2n(CCC)c1=O,90.2*,76.2,1.6,.,2.5
CCN1CCN(CC(=O)c2c(C)n(Cc3ccccc3)c3ccc(OC)cc23)CC1,-8.2,-1.1,0.4,26.0,8.3
COc1ccc(NC(=O)Nc2cccc3c2OC(CN(C)C(=O)Nc2c(C)noc2C)C(C)CN(C(C)CO)C3=O)cc1 (stereo not given),-7.7,1.6,.,.,.
C=CCCC(Cc1ccc(F)cc1)C(=O)OCC(Cc1ccccc1)NC(=O)C(CC=C)CC(=O)NC(CO)Cc1ccccc1 (stereo not given),11.8,6.0,.,.,.
Cc1ccc2[nH]c(C)c(C=NNc3nc4ccccc4s3)c2c1,99.0*,99.9*,.,.,.
O=C(O)c1ccc2c(c1)C(=O)/C(=C\c1ccco1)C2=O,5.1,1.4,-0.5,.,-1.7
O=C(Nc1ccccc1Cl)ON=C1c2ccccc2-c2ccccc21,95.1*,-4.3,88.4*,.,90.1
COc1ccc(CN(C)C(=O)c2ccc(NS(=O)(=O)c3ccc(F)cc3)cc2)c(OC)c1,90.1*,-0.5,2.3,0.6,6.8
O=C(NCc1ccccc1)[C@]1(C(F)(F)F)CC(CCc2ccccc2)CCCO1 (stereo not given in full),2.7,0.6,.,.,.
O=C(NC(=S)NC1CCCCCC1)c1cncc(Br)c1,34.0,-0.3,33.2*,.,-0.2
O=S(c1ccccc1O)S(=O)c1ccccc1O (stereo not given),-2.8,3.7,144.0*,.,.
Oc1c(CN2CCc3ccccc3C2)cc(Cl)c2cccnc12,-2.9,3.6,282.4*,-2.2,96.0
C/C(=N\NC(=O)c1cc2ccccc2cc1O)c1ccc(C)o1,.,.,0.3,-1.0,93.7
COc1ccc(C2CC(=O)C=C(c3cc(Cl)ccc3OC)C2)cc1 (stereo not given),4.7,4.3,.,.,.
O=C(Nc1scc(-c2ccccc2)c1C(=O)O)c1ccccc1Cl,-10.7,12.1,0.6,0.7,9.8
CN1/C(=C\C(=O)Nc2ccc(Cl)cc2)C(C)(C)c2ccccc21,96.9*,94.0*,0.1,.,98.9
SMILES,ugtP null kill,RN4220 kill,PfHsp40 rescue,Mtb BioA inh,Mtb betalactam
O=C(C=Cc1ccc(Cl)cc1)c1ccc([N+](=O)[O-])o1,99.1*,79.0,.,.,.
Cc1cc(N2CCN(C)CC2)nc2ccc(NC(=S)NCCCN3CCc4ccccc4C3)cc12,-0.2,2.9,0.3,0.5,-4.9
COc1ccc(Cl)cc1C(=O)CSc1nnnn1C1CCCC1,1.5,5.6,31.7*,-0.6,-11.4
Clc1cc2cccnc2c2ncccc12,-7.2,-4.0,115.9*,-0.2,95.1
Cc1ccc(C(C)C)c(OCc2ccc(C(=O)NN=Cc3ccc(O)c(O)c3)cc2)c1,99.7*,58.0,.,.,.
CC(C)(C)c1ccc(/C=N/OCC(=O)NCc2ccc(F)cc2)cc1,.,.,73.6*,.,10.6
